# ADAM17 inh = ADAM17 inhibitors, primary screen, biochemical, QFRET. Disintegrin and metalloproteinase domain-containing protein 17 (Homo sapiens), P78536. recombinant ADAM17, EDANS/DABCYL FRET peptide cleavage. inhibition, % at 6.95 µM. 0.83% of 370,000 active;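 active = inhibition above the mean of compounds lying between control limits plus 3 SD, set per campaign, cut at about 8.5% in these data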
# FAS-TE inh = FAS thioesterase domain inhibitors, primary screen, biochemical, fluorescence intensity, uHTS; Fatty acid synthase (Homo sapiens), P49327; recombinant FAS-TE, OMFH fluorogenic substrate, fluorescence endpoint; inhibition, % at 15 µM; 0.67% of 360,000 active; AID 602261, 2012;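 active = compounds whose normalised, plate-corrected inhibition of enzyme fluorescence in the single-dose primary screen is 50% or more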
# ADAM10 inh = human ADAM10 inhibitors, primary screen, biochemical, QFRET, HTS; Disintegrin and metalloproteinase domain-containing protein 10 (Homo sapiens), O14672; recombinant ADAM10, EDANS/DABCYL FRET peptide cleavage, 3 h; inhibition, % at 7 µM; 0.62% of 370,000 active; AID 720582, 2013;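 active = inhibition above a per-campaign cutoff equal to the mean of compounds falling between control-based bounds plus 3 SD, cut at about 20% in these data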
# GC-A act = GC-A stimulated cGMP production enhancers – HEK293 GC-A cells, cGMP TR-FRET, EC30 ANP, primary screen; Atrial natriuretic peptide receptor 1 (Homo sapiens), P16066; 0% at EC30 ANP, 100% saturating ANP; activation, % at 10 µM; 0.14% of 370,000 active; AID 1671463, 2021; in the data active = activation above about 40%
# GC-B act = human GC-B receptor activators, primary screen, HEK293 GC-B cells, cGMP TR-FRET, EC30 CNP | activation, % at 10 µM | Atrial natriuretic peptide receptor 2 (Homo sapiens), P20594 | 0% at EC30 CNP, 100% saturating CNP | 0.11% of 370,000 active;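 active = activation at 10 µM reaching about 35% in either raw or pattern-adjusted values, limit read from the data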
# Target sequence (P20594 whole entry, looked up): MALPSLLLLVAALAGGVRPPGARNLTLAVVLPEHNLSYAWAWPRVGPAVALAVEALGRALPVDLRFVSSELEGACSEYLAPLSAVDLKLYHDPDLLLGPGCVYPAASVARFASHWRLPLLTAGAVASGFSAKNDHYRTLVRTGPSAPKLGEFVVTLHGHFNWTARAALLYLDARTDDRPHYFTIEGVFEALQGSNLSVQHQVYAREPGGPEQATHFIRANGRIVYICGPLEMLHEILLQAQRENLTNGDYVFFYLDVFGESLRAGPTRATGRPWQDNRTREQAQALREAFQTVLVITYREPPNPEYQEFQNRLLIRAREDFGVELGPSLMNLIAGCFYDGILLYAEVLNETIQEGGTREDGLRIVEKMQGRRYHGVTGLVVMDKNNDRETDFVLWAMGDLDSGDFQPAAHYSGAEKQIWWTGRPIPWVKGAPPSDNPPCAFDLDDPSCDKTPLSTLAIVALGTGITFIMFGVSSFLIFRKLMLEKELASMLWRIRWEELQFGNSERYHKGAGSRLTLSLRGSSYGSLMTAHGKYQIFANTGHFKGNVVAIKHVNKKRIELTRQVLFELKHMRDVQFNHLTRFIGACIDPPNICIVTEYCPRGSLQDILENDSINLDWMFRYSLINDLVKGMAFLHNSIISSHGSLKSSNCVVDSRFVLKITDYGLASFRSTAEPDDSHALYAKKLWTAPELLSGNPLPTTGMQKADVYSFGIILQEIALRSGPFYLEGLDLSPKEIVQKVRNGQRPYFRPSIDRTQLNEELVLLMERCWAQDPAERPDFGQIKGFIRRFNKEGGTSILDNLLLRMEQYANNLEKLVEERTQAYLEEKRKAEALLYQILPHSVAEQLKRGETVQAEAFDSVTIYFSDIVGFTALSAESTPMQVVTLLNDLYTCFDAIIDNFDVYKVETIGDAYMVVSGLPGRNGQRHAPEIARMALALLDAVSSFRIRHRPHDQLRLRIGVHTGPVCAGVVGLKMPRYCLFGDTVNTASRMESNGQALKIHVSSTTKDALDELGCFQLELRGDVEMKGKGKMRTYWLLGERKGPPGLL
# FAS-TE inh conf = FAS thioesterase domain inhibitors, confirmation, biochemical, fluorescence intensity, single concentration. 45% of 2,300 active. inhibition, % at 15 µM. shares compounds with FAS-TE inh. recombinant FAS-TE, OMFH fluorogenic substrate;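 active = compounds inhibiting the enzyme by at least 50% at 15 µM in any one of the replicates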
# Numbers stand for hits; . = inactive; / = no result given. A selection: hits, their analogues and other compounds. The true share with any hit is near 2%.
SMILES,ADAM17 inh,FAS-TE inh,ADAM10 inh,GC-A act,GC-B act,FAS-TE inh conf
COc1ccc(NC(=O)CCSc2ccc(C)cc2)cc1,.,.,.,.,.,/
CN(C)S(=O)(=O)c1ccc(N2CCCC2)c(C(=O)Nc2nc(-c3ccc(F)cc3)cs2)c1,.,56,.,.,.,.
Cc1occc1C(=O)Nc1nnc(C(F)(F)F)s1,.,.,.,.,.,/
COc1cccc(NC(=O)CN(C)C(=O)c2ccccc2OCc2c(C)noc2C)c1,.,.,.,.,.,/
Nn1c(SCc2cccc3ccccc23)nnc1-c1cc(-c2ccc(Cl)cc2)n[nH]1,.,/,.,.,.,/
Cc1ccc(-n2c(SC/C=C/c3ccccc3)nnc2-c2cccs2)cc1,.,/,.,.,.,/
CC(C)(C)OC(=O)NCCCCCNC(=O)c1nc[nH]c1C(=O)NCCCCCNC(=O)OC(C)(C)C,.,.,.,.,.,/
O=C(CSc1nc2ccccc2c(=O)n1-c1ccc(F)cc1)Nc1ccc(Cl)c(S(=O)(=O)N2CCOCC2)c1,.,78,.,.,.,.
CCN1C(=O)[C@H]2[C@@H](c3ccc(-c4ccc5c(c4)OCO5)cc3)N[C@@](Cc3ccccc3)(C(=O)OC)[C@H]2C1=O,.,67,.,.,.,.
CC(=O)OCCCNc1cc(Sc2nc3ccccc3s2)c2nonc2c1[N+](=O)[O-],/,82,/,/,/,67
C[C@]12C(=O)N(c3ccc(Cl)cc3)C(=O)N1[C@H]1c3ccccc3OC[C@@H]1[C@H]2c1ccccc1,/,93,/,/,/,.
C=CCn1c(SCC(=O)c2ccc(-c3ccccc3)cc2)nnc1-c1ccc(OC)cc1,.,/,.,.,.,/
CCOC(=O)CCS(=O)(=O)c1nc(-c2ccccc2)cc(C(F)(F)F)n1,/,.,/,/,/,/
O=C(CC(=O)N/N=C\c1ccc([N+](=O)[O-])cc1)NCCc1ccccc1,.,52,.,.,.,50
COC(=O)C[C@@H]1CC[C@H]2[C@H](COc3ccc(NC(=O)C4CCC4)cc3C(=O)N2C)O1,.,/,.,.,.,/
CCC(=O)N1c2ccc(S(=O)(=O)N3CCN(c4ccc([N+](=O)[O-])cc4)CC3)cc2CC1C (centres undefined),.,64,.,.,.,.
COc1ccc(CNC(=O)/C=C/c2cc([N+](=O)[O-])ccc2OC(F)F)cc1OC,.,75,.,.,.,78
CCOC(=O)[C@H]1[C@H]2COc3cc(OC)ccc3[C@@H]2N2C(=O)c3cc(OC)ccc3NC(=O)[C@@]12C,.,.,.,.,.,/
C[C@H]1[C@@H](OC(=O)Nc2ccccc2F)CC[C@@]23CCCN2C(=O)CCC[C@@H]13,.,/,.,.,.,/
COc1cc(OC)c(C2=NOC(C(=O)NCc3ccc4c(c3)OCO4)C2)cc1Cl (centres undefined),.,60,.,.,.,.
C=CCCC(=O)N(Cc1ccccc1)c1ccccc1C(=O)Nc1cc(OC)ccc1OC,.,/,.,.,.,/
CCc1ccc(OC(=O)Cc2ccc(OC)c(S(=O)(=O)N3CCOCC3)c2)cc1,.,.,.,.,.,/
Clc1ccc([C@H]2OC[C@@]3(CNCc4ccc5c(c4)OCO5)CS[C@H](c4ccc(Cl)cc4)N23)cc1,.,/,.,.,.,/
FC(F)(F)c1cccc(N2CCN(C(=S)NC3CCCCC3)CC2)c1,.,51,.,.,.,.
Cc1ccc(S(=O)(=O)N2CCN(Cc3nc4sc5c(c4c(=O)[nH]3)CCCC5)CC2)cc1,.,.,.,.,.,/
SMILES,ADAM17 inh,FAS-TE inh,ADAM10 inh,GC-A act,GC-B act,FAS-TE inh conf
CN(C)S(=O)(=O)c1ccc(N2CCCC2)c(C(=O)Nc2nc3ccc(F)cc3s2)c1,.,71,.,.,.,.
N#C/C(=C\c1cc([N+](=O)[O-])c(N2CCCCC2)cc1N1CCCCC1)c1nn(-c2ccccc2)c(N)c1C#N,.,56.6,.,.,.,.
Cc1cc(NS(=O)(=O)c2ccc(NC(=O)CSc3nnc(-c4ccccn4)n3Cc3ccco3)cc2)nc(C)n1,.,/,.,.,.,/
CCc1ccc(N2C(=O)C[C@@](C#N)(C(=O)OC)[C@H]2c2ccccc2)cc1,.,/,.,.,.,/
COc1cc2c(cc1NC(=O)c1ccncc1)oc1ccccc12,/,.,/,/,/,/
CNC(=S)N(Cc1ccc(OC)cc1)C1CC(=O)N(c2ccc(Cl)cc2)C1=O (centres undefined),.,62.5,.,.,.,69.8
O=C1C=CC(=O)N1Cc1ccncc1,.,.,.,.,.,/
Cc1ccc(-n2c(SCc3ccc(Cl)c(Cl)c3)nnc2-c2ccc(C(C)(C)C)cc2)cc1,.,/,.,.,.,/
Cc1ccc(C(=O)C(C)N(C(=O)c2ccc(Cl)cc2Cl)N2C(=O)CCCC2=O)cc1 (centres undefined),.,.,.,.,.,/
CCCCCc1ccc(NC(=O)OCCN2C(=O)CCC23CCC(c2ccccc2)CC3)cc1 (centres undefined),.,/,.,.,.,/
COC(=O)C1CN(Cc2cn(Cc3ccccc3)nn2)CCS(=O)(=O)N1Cc1ccc(C)cc1 (centres undefined),.,/,.,.,.,/
CC(=O)OCCNc1cc(Sc2nc3ccccc3[nH]2)c2nonc2c1[N+](=O)[O-],.,76,.,.,.,72
O=C(O)/C(=C/c1ccc(Cl)c([N+](=O)[O-])c1)c1ccc(S(=O)(=O)N2CCCCC2)s1,.,56,.,.,.,53
CCCNC(=O)c1nnsc1S(=O)(=O)c1ccc(Cl)cc1,.,53,.,.,.,70
COc1ccc2[nH]c3c(c2c1)CCN1C(=O)C(CC(=O)NCCc2ccccn2)C[C@H](C(=O)N2CCOCC2)[C@@]31CCC1CCCC1 (some centres undefined),.,61,.,.,.,46
COc1ccc(-c2nnc(SCC(=O)N/N=C(\C)c3ccc(-c4ccccc4)cc3)n2-c2ccc(C)cc2)cc1,.,/,.,.,.,/
CCc1nc2ccc(C(=O)NCCOc3ccc(OC)cc3)cn2c1N(CC)Cc1cccc(Br)c1,.,.,.,.,.,/

# From PubChem
